# Laboratory results as given in PubChem BioAssay (Tox21).
# Several values for one entry are separate records, joined by “and”; a condition that tells them apart may be missing. Equal values may be shown once. Inconclusive results are not listed. Entries that show only a call come without a potency. A structure can be active in one record and inactive in another. Activity calls are given as the source filed them. Calls come from the whole dose curve; as a rule, active = well fitted curve in the direction sought with a large enough effect in the repeat runs; inconclusive = weak or mixed curves; inactive = no such curve, though single readings can be large; an effect the other way counts as inactive or inconclusive.
# Assays:
# [1] = A CellTox Green Cytotoxicity Assay to monitor cytotoxicity in HEK293 cells - 24 hour (AID 1224875); note: nearly all actives have a fitted effect of over 45% in size; note: potency is the fitted concentration of half-maximal effect
# Outline: (§1)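 HEK293 cells premixed with CellTox Green dye were seeded at 600 cells/well and left 5 h at 37 C/5% CO2 before pin transfer of 23 nL compound in DMSO. Fluorescence from dye bound to dead-cell DNA was read during 40 h treatment.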
# [2] = A CellTox Green Cytotoxicity Assay to monitor cytotoxicity in HepG2 cells - 16 hour (AID 1224876); note: nearly all actives have a fitted effect of over 45% in size; note: potency is the fitted concentration of half-maximal effect
# Outline: (§2)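 HepG2 cells were seeded together with the CellTox Green dye at 600 cells/well, left 5 h at 37 C/5% CO2, then given compounds in DMSO. Fluorescence from dye bound to dead-cell DNA was read repeatedly over 40 h of treatment at 37 C.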
# [3] = qHTS RealTime-Glo MT Cell Viability Assay in HepG2 cells - 32 hour (AID 1224877); note: nearly all actives have a fitted effect of over 55% in size; note: potency is the fitted concentration of half-maximal effect
# Outline: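 Real-time, nonlytic viability: 600 HepG2 cells/well mixed with NanoLuc enzyme plus prosubstrate; 5 h settle, compound (DMSO) added by pintool; luminescence monitored over 40 h at 37 C.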
# [4] = A CellTox Green Cytotoxicity Assay to monitor cytotoxicity in HepG2 cells - 24 hour (AID 1224878); note: nearly all actives have a fitted effect of over 45% in size; note: potency is the fitted concentration of half-maximal effect
# Outline: as §2
# [5] = A CellTox Green Cytotoxicity Assay to monitor cytotoxicity in HepG2 cells - 40 hour (AID 1224879); note: nearly all actives have a fitted effect of over 40% in size; note: potency is the fitted concentration of half-maximal effect
# Outline: as §2
# [6] = qHTS RealTime-Glo MT Cell Viability Assay in HEK293 cells - 0 hour (AID 1224880); note: top concentration of the series differs between compounds; nearly all actives have a fitted effect of over 45% in size
# Outline: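 HEK293 cells mixed with RealTime-Glo reagents (NanoLuc plus cell-permeant prosubstrate) at 600 cells/well, preincubated 5 h at 37 C/5% CO2, then given 23 nL compound in DMSO. Nonlytic luminescence from viable cells was read at 0, 8, 16, 24, 32 and 40 h.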
# [7] = A CellTox Green Cytotoxicity Assay to monitor cytotoxicity in HEK293 cells - 32 hour (AID 1224881); note: nearly all actives have a fitted effect of over 40% in size; note: potency is the fitted concentration of half-maximal effect
# Outline: as §1
# [8] = A CellTox Green Cytotoxicity Assay to monitor cytotoxicity in HepG2 cells - 0 hour (AID 1224882); note: nearly all actives have a fitted effect of over 35% in size
# Outline: as §2
# [9] = A CellTox Green Cytotoxicity Assay to monitor cytotoxicity in HepG2 cells - 32 hour (AID 1224883); note: nearly all actives have a fitted effect of over 50% in size; note: potency is the fitted concentration of half-maximal effect
# Outline: as §2
# [10] = A CellTox Green Cytotoxicity Assay to monitor cytotoxicity in HEK293 cells - 8 hour (AID 1224884); note: nearly all actives have a fitted effect of over 35% in size
# Outline: as §1
SMILES,Potency [1],Potency [2],Potency [3],Potency [4],Potency [5],outcome [6],Potency [7],Potency [8],Potency [9],Potency [10]
CCC(=O)C(CC(C)N(C)C)(c1ccccc1)c1ccccc1 (stereo not drawn),inactive,inactive,inactive,39.1 µM (active) and inactive,43.8 µM (active) and 48.6 µM (active),inactive,inactive,inactive,43.8 µM (active) and 48.6 µM (active) and inactive,
CCCCCCCCCCn1cc[n+](C)c1,inactive,inactive,inactive,44.1 µM (active) and inactive,44.1 µM (active) and 48.9 µM (active),inactive,inactive,inactive,44.1 µM (active) and 54.9 µM (active),
CNC,inactive,inactive,inactive,inactive,inactive,inactive,inactive,inactive,inactive,
N#CS,inactive,inactive,inactive,inactive,inactive,inactive,inactive,inactive,inactive,
COc1ccccc1N,inactive,inactive,inactive,inactive,inactive,inactive,inactive,inactive,inactive,
O=C(O)COc1ccc(Cl)cc1Cl,inactive,inactive,inactive,inactive,inactive,inactive,inactive,inactive,inactive,
COCC(=O)N(c1c(C)cccc1C)C(C)C(=O)OC (stereo not drawn),inactive,inactive,inactive,inactive,inactive,inactive,inactive,inactive,inactive,
CCCCn1cc[n+](C)c1C,inactive,inactive,inactive and 44.2 µM (active),inactive,inactive,inactive,inactive,inactive,inactive,
CC(=O)[O][Hg][c]1ccccc1,863 nM (active) and 1.38 µM (active) and 1.07 µM (active),1.72 µM (active) and 2.45 µM (active) and 1.51 µM (active),1.72 µM (active) and 1.95 µM (active) and 1.07 µM (active),1.93 µM (active) and 2.45 µM (active) and 1.34 µM (active),1.22 µM (active) and 1.95 µM (active) and 1.07 µM (active),inactive,611 nM (active) and 977 nM (active) and 213 nM (active),inactive,1.53 µM (active) and 1.95 µM (active) and 1.07 µM (active),
CCNc1nc(Cl)nc(NCC)n1,inactive,inactive,inactive,inactive,inactive,inactive,inactive,inactive,inactive,
OCCOc1ccccc1,inactive,inactive,inactive,inactive,inactive,inactive,inactive,inactive,inactive,
CC[n+]1ccccc1,inactive,inactive,inactive and 49.1 µM (active),inactive,inactive,inactive,inactive,inactive,inactive,
O=[N+]([O-])c1ccccc1O,inactive,inactive,inactive,inactive,inactive,inactive,inactive,inactive,inactive,
CCCCCC[n+]1ccccc1,inactive,inactive,inactive,inactive,inactive,inactive,inactive,inactive,inactive,
O=C(O)C(Cl)(Cl)Cl,inactive,inactive,inactive,inactive,inactive,inactive,inactive,inactive,inactive,
Nc1ccccc1,inactive,inactive,inactive,inactive,inactive,inactive,inactive,inactive,inactive,
CCCCCCCCn1cc[n+](C)c1,inactive,inactive,inactive,inactive,inactive,inactive,21.7 µM (active) and inactive,inactive,inactive,

SMILES,Potency [1],Potency [2],Potency [3],Potency [4],Potency [5],outcome [6],Potency [7],Potency [8],Potency [9],Potency [10]
CCCC[n+]1ccccc1C,inactive,inactive,inactive,inactive,inactive,inactive,inactive,inactive,inactive,
COP(=O)(OC)C(O)C(Cl)(Cl)Cl (stereo not drawn),inactive,inactive,inactive,inactive,inactive,inactive,inactive,inactive,inactive,
CCCCCCn1cc[n+](C)c1,inactive,inactive,inactive and 50 µM (active),inactive,inactive,inactive,inactive,inactive,inactive,
O=C(O)c1ccccc1O,inactive,inactive,inactive,inactive,inactive,inactive,inactive,inactive,inactive,
CCC[N+]1(C)CCCC1,inactive,inactive,inactive and 49.3 µM (active),inactive,inactive,inactive,inactive,inactive,inactive,
CCCC[n+]1cccc(C)c1,inactive,inactive,inactive and 55.7 µM (active),inactive,inactive,inactive,inactive,inactive,inactive,
Cc1cc(-c2ccc(N)c(C)c2)ccc1N,inactive,inactive,inactive,inactive and 43.6 µM (active),inactive and 43.6 µM (active),inactive,inactive,inactive,inactive and 43.6 µM (active),
CN(C)[C@@H]1C(=O)C(C(N)=O)=C(O)[C@@]2(O)C(=O)C3=C(O)c4c(O)cccc4[C@@](C)(O)[C@H]3[C@H](O)[C@@H]12,inactive,inactive,inactive,inactive,inactive,inactive,inactive,inactive,inactive,
O=P1(N(CCCl)CCCl)NCCCO1 (stereo not drawn),inactive,inactive,inactive,inactive,inactive,inactive,inactive,inactive,inactive,
O=C(O)C(Cl)Cl,inactive,inactive,inactive,inactive,inactive,inactive,inactive,inactive,inactive,
CC(Cl)(Cl)C(=O)O,inactive,inactive,inactive,inactive,inactive,inactive,inactive,inactive,inactive,
CC(=O)O,inactive,inactive,inactive,inactive,inactive,inactive,inactive,inactive,inactive,
CC[N+](CC)(CC)CC,inactive,inactive,inactive,inactive,inactive,inactive,inactive,inactive,inactive,
CCCC[n+]1ccccc1,inactive,inactive,inactive,inactive,inactive,inactive,inactive,inactive,inactive,
CCC[N+]1(C)CCCCC1,inactive,inactive,inactive and 34.8 µM (active),inactive,inactive,inactive,inactive,inactive,inactive,
CCCn1cc[n+](C)c1,inactive,inactive,inactive,inactive,inactive,inactive,inactive,inactive,inactive,inactive
